# Screens deposited in PubChem BioAssay by National Center for Advancing Translational Sciences (NCATS).
# Shiga inhibitor = Shiga toxin inhibition | Vero cells, Shiga toxin protein synthesis inhibition reporter | inhibition, % at 38.7 µM | actives 9.2% (n = 290,000) | AID 2315; in the data active means inhibition mostly above about 28%, no sharp cut-off; inactive means mostly below about 43%; further: 0% is about no effect
# CHX counter = affects cycloheximide protein synthesis inhibition readout, counter-screen; cell reporter, cycloheximide protein synthesis inhibition counterscreen; AID 2314; max response, %; actives 12% (n = 300,000); in the data active means max response mostly above about 13%, no sharp cut-off; inactive means mostly below about 14%; further: read at 38.3 µM for the half of the compounds with a filed dose; 0% is about no effect
# Pf growth 48h = inhibits P. falciparum growth in the first generation, 48 h; actives 5.9% (n = 310,000); AID 504832; P. falciparum luciferase growth in erythrocytes, 48 h; Potency, µM (titrated, usually from 28.7 µM), for the others: top-dose activity change, negative = inhibition, most hits filed as inhibitors; active means well fitted inhibition curve with a large enough effect; inconclusive means small, poorly fitted or top-dose-only effect, or another doubt; inactive means no such curve, though single readings can be large or run the other way; further: potency means the concentration at half of the fitted maximal effect; on the % scale 0 is the no-effect control and ±100 the full control effect
#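 Erythrocytes infected with P. falciparum carrying an integrated firefly luciferase reporter (2% hematocrit, 0.1% parasitemia final) were exposed to compounds in RPMI 1640 with 0.5% Albumax at 37 C, 5% CO2. Growth inhibition was scored as reduced luminescence.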
# SARS PLpro yeast = blocks SARS-CoV papain-like protease in a yeast assay. S. cerevisiae expressing SARS-CoV PLpro, growth rescue. Potency, µM (top dose mostly 32.9 µM), for the others: at the highest dose activity, positive = growth rescue, usual class: activators. actives 0.19% (n = 330,000). AID 485353; further: potency means the concentration at half of the fitted maximal effect; 0% is about no effect; nearly all actives have a fitted effect of over 55% in size
# NS1 function inh = inhibitors of influenza NS1 protein function. Potency, µM (doses to about 46.1 µM), without a hit: top-dose activity, positive = more growth. actives 0.4% (n = 270,000). AID 2326; further: potency means the concentration at half of the fitted maximal effect; actives are rising curves; nearly all actives have a fitted effect of over 50% in size
#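 In this qHTS, NS1 from influenza A is expressed in budding yeast, where it slows growth. Cells are switched from glucose to 2% galactose medium (pH 6.0, -URA), treated with compound, and growth recovery is read at OD600.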
# Pf growth 96h = P. falciparum growth inhibition at 96 hour, primary screen for plastid delayed-death inhibitors; P. falciparum luciferase reporter growth, 96 h; AID 504834; actives 6.9% (n = 320,000); Potency, µM (series often up to 28.7 µM), for the others: at the top dose activity change, negative = inhibition, most hits filed as inhibitors; active means well fitted inhibition curve with a large enough effect; inconclusive means small, poorly fitted or top-dose-only effect, or another doubt; inactive means no such curve, though single readings can be large or run the other way; further: potency means the concentration at half of the fitted maximal effect; on the % scale 0 is the no-effect control and ±100 the full control effect
#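 P. falciparum expressing integrated firefly luciferase grown in erythrocytes (2% hematocrit, 0.05% parasitemia final) with compounds for 96 hours at 37 C, 5% CO2. Growth inhibition read as loss of luminescence after adding luciferase detection reagent.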
# Active calls of the source: *; u = inconclusive; x = no result shown. Shown are actives, neighbours in structure and some others; about 21% of the full set was active somewhere. Unless noted, the call rests on the fitted dose curve.
SMILES,Shiga inhibitor,CHX counter,Pf growth 48h,SARS PLpro yeast,NS1 function inh,Pf growth 96h
COc1cccc(N2CCN(C(=O)CCS(=O)(=O)c3ccc4c(c3)oc(=O)n4C)CC2)c1,5.0,-4.0,u,-4.7%,12.2%,5.22µM*
Cc1occc1C(=O)NCc1ccccc1,30.4,0.7,2.4%,1.0%,-2.3%,x
Cc1nc(NCc2ccccn2)c2ccccc2n1,-1.1,7.8,12.9%,2.2%,1.8%,35.8%
COc1cc(C(C(=O)NC2CCCC2)N(C(=O)Cc2cccs2)C2CC2)cc(OC)c1OC (stereo unspecified),-5.4,-0.7,u,0.0%,x,-1.8%
CN(Cc1nc(CCc2ccccc2)no1)Cc1cccs1,25.2,15.7*,-4.1%,0.6%,-4.0%,u
O=C(Nc1ccsc1C(=O)O)c1cccc(Oc2ccccc2)c1,52.8,13.6*,120.7%,-6.5%,-6.8%,152.7%
Cc1cccc(OCC(O)CN2CCOCC2)c1 (stereo unspecified),17.1,-1.5,-35.5%,5.6%,22.1%,u
CCOc1ccc(N2C(=O)c3cccnc3C2Nc2ccc(C)c(C)c2)cc1 (stereo unspecified),-7.7,-1.5,x,3.6%,-0.6%,4.65µM*
O=C(N/N=C/c1cc([N+](=O)[O-])ccc1O)c1cccc2ccccc12,-4.8,-1.6,13.1µM*,u,-4.3%,26.5%
O=C(COc1ccc(/C=N/NC(=O)c2cc3ccccc3o2)cc1Br)Nc1ccccc1,112.2*,53.1*,6.0%,-8.2%,16.1%,u
Cc1cccc(N2CC(C(=O)Nc3cccc(S(=O)(=O)N4CCCCC4)c3)CC2=O)c1C (stereo unspecified),x,x,u,1.5%,x,u
O=C(Nc1ccc(Cl)cc1)Nc1cccc2nsnc12,113.9*,63.6*,-42.0%,-6.9%,-58.9%,-96.0%
Cc1ccc(C2=NNC(c3ccc(Cl)cc3)=Nc3ccccc32)o1,15.6,7.4,10.4µM*,-0.7%,u,10.4µM*
O=C(CCCOc1ccc(Br)cc1)NCCc1ccc(OC(F)F)cc1,-5.9,7.2,-6.4%,-1.2%,-25.3%,-1.0%
CCC(C(=O)NCc1ccc(C)cc1)c1ccccc1 (stereo unspecified),x,3.6,-21.5%,4.1%,-16.8%,14.7µM*
COc1ccc(C)cc1S(=O)(=O)N(CC(=O)Nc1cccc([N+](=O)[O-])c1)c1ccc(C)c(C)c1,-3.1,-2.8,13.1µM*,15.8%,6.5%,17.2%
Cc1ccc(Nc2nc(N)c3ccccc3n2)cc1Cl,x,43.0*,u,-2.7%,-14.6%,-0.8%
CCN(CC)S(=O)(=O)c1cccc(C(=O)Nc2cc3oc4ccccc4c3cc2OC)c1,-1.0,-3.6,-22.6%,-7.1%,0.4%,u
Cc1ccc2c(c1)=C(c1ccccc1)N(O)CC(=O)N=2,-1.1,5.6,-0.4%,-0.6%,2.6%,59.5%
COc1ccccc1NC(=O)COc1ccccc1,35.3,16.6*,x,-11.0%,-54.9%,21.3%
CCc1noc(C)c1C(=O)NCCN1C(=O)S/C(=C\c2ccc(OC)cc2)C1=O,x,x,32.0%,1.9%,x,33.9%
CCOC(=O)C(Cc1ccccc1)C(=O)NCc1ccccc1 (stereo unspecified),1.8,-1.9,20.8%,-1.8%,-11.6%,3.29µM*
Nc1c(-c2ccccc2Cl)cnn1-c1cccc([N+](=O)[O-])c1,48.3,17.8,60.9%,-5.1%,-74.1%,u
NCCNc1ccc([N+](=O)[O-])cc1,-5.9,-2.3,48.0%,-0.5%,-3.0%,0.0%
N#CC(c1ccccc1)N(CCCCl)C(=O)c1ccccc1 (stereo unspecified),5.1,-1.9,-18.2%,1.5%,1.7%,u
COc1ccc(N(C)S(=O)(=O)c2ccc3c(c2)oc(=O)n3C)cc1,-2.6,0.9,-9.9%,4.8%,6.2%,7.38µM*
CC(c1ccccc1)n1c(-c2ccc(C(C)(C)C)cc2)n[nH]c1=S (stereo unspecified),19.9,2.1,20.3%,3.1%,-50.5%,4.65µM*
Cc1cc(C)c2nc(C)cc(Nc3ccc(C(=O)N(C)C)cc3)c2c1,-14.8,-3.2,u,-0.5%,1.6%,4.1%
CC1CCCC(C)N1CCCNC(=O)Cn1c(=O)c2cccn2c2cccnc21 (stereo unspecified),-2.5,-5.7,18.2%,1.3%,19.1%,-29.4%
